molecular target: T1, BAP1 (UniProt Q92560); assay: log2 ratio of Biotin-Ahx-Ub-VS probe labelling (fragment/DMSO); higher = less target engagement (more negative = stronger competition), active = hit call of the paper (q ≤ 0.05, log2 ratio ≤ -1); conditions: compound concentration: 200 uM; treatment time: 3 h
T1 sequence (whole entry): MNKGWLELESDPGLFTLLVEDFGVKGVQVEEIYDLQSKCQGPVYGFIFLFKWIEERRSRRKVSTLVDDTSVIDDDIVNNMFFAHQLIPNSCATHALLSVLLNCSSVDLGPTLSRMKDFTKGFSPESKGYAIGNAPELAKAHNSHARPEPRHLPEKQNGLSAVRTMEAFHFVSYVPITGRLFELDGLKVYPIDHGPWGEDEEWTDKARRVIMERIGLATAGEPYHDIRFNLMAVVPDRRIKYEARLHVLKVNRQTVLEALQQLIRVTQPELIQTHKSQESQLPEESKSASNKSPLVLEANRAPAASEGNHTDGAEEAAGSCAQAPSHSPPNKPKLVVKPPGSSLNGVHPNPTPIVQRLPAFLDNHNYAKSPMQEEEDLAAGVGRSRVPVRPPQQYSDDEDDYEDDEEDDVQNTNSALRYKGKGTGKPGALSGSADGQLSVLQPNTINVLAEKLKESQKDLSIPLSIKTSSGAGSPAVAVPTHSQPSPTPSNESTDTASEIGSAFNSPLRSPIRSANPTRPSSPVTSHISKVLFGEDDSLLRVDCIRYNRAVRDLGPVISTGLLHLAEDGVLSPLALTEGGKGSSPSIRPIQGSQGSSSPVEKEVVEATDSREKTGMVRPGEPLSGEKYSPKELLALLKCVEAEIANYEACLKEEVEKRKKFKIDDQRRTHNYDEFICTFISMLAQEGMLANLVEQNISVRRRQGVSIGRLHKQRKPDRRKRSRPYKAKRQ
Procedure, shortened: (§1)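 Each value is an average log2 ratio of fragment to vehicle, tested by unpaired t-test. The underlying Spectronaut label-free quantities were global-median-normalised, and only proteins with ≥2 unique peptides were included. Triplicate HEK293T lysate samples (495 µg) were exposed to fragment at 200 µM or vehicle for 3 h, then to Biotin-Ahx-Ub-VS at 0.5 µM final for 1 h, before NeutrAvidin enrichment of labelled DUBs, LysC and trypsin digestion, and diaPASEF LC-MS/MS.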

Row | SMILES | log2 ratio of Biotin-Ahx-Ub-VS probe labelling
1 | Cc1cccc(N(CCC#N)C(=O)CCl)c1C | -0.645 (inactive)
2 | O=C(CCl)NCC(=O)N1CCCC1 | -0.409 (inactive)
3 | Cl.O=C(CCl)NC1(c2ncccn2)CCC1 | -0.171 (inactive)
4 | Cc1ccccc1OCC(=O)N1CCN(C(=O)CCl)CC1 | -0.74 (inactive)
5 | O=C(CCl)N1CCOC2(CCC2)CC1 | -0.305 (inactive)
6 | O=C(CCl)N1CCOC(CCc2ccccc2)C1 (centres undefined) | -1.1 (active)
7 | CCC(NC(=O)CCl)c1ccc(Cl)cc1 (centres undefined) | -2.81 (active)
8 | COc1cc(Cl)c(C)cc1NC(=O)CCl | -2.01 (active)
9 | O=C(CCl)NCc1cccc(F)c1 | -2.76 (active)
10 | O=C(CCl)NCc1cccc(N2CCCC2=O)c1 | -3.09 (active)
11 | Cl.O=C(CCl)NCc1cc2c(nc1O)CCCC2 | -1.87 (active)
12 | COc1ccc(CN(C)C(=O)CCl)cc1 | -1.65 (active)
13 | CC1CCc2onc(CNC(=O)CCl)c2C1 (centres undefined) | -1.22 (active)
14 | N#Cc1ccccc1N1CCN(C(=O)CCl)CC1 | -1.32 (active)
15 | Cl.O=C(CCl)N1CCc2ncncc2C1 | -0.732 (inactive)
16 | Cc1cc(Cl)ccc1NC(=O)CCl | -3.02 (active)

Row | SMILES | log2 ratio of Biotin-Ahx-Ub-VS probe labelling
17 | Cc1ccc(CC(NC(=O)CCl)c2ccccn2)cc1.Cl (centres undefined) | -0.525 (inactive)
18 | O=C(CCl)N1CCC(C(=O)N2CCCC2)CC1 | -0.206 (inactive)
19 | CCc1c[nH]c(CNC(=O)CCl)n1.Cl | -0.464 (inactive)
20 | O=C(CCl)NC(Cn1ccccc1=O)c1ccccc1 (centres undefined) | -1.18 (active)
21 | Cc1nnc(C(NC(=O)CCl)c2ccccc2)n1C (centres undefined) | 0.428 (inactive)
22 | Cc1cccc2nc(CCNC(=O)CCl)cn12.Cl | -0.904 (inactive)
23 | Cc1cccnc1NC(=O)C1CCN(C(=O)CCl)CC1.Cl | -0.703 (inactive)
24 | COc1cccc(CN(C)C(=O)CCl)c1 | -2.68 (active)
25 | Cl.O=C(CCl)NCCN1CCc2ccccc21 | -1.61 (active)
26 | O=C(CCl)N1CCC(c2nc3ccccc3o2)CC1 | -1.64 (active)
27 | O=C(CCl)NC1CCC(C(F)(F)F)CC1 (centres undefined) | -1.11 (active)
28 | Cc1nc(CNC(=O)CCl)c2ccccn12.Cl | -0.847 (inactive)
29 | O=C(CCl)NC1CCS(=O)(=O)c2ccccc21 (centres undefined) | -2.77 (active)
30 | O=C(CCl)N1CCC(=C(F)CO)C1 | -0.015 (inactive)
31 | O=C(CCl)Nc1cccc2ncccc12 | -3.71 (active)
32 | O=C(CCl)Nc1cccc(C(=O)N2CCSCC2)c1 | -3.62 (active)

molecular target: EIF3F (UniProt O00303); assay: as above; conditions: compound concentration: 200 uM; treatment time: 3 h
Sequence (O00303 whole entry): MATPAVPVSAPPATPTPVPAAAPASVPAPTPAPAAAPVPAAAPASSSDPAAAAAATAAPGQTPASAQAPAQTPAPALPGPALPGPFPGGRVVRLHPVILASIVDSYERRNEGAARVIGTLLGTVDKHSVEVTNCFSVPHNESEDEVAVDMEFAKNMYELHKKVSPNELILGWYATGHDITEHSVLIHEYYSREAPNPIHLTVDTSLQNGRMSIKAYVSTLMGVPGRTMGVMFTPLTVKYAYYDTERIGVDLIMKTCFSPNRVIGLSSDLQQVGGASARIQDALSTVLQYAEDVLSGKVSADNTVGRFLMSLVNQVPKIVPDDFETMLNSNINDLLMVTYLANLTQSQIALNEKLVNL
Procedure, shortened: as §1

Row | SMILES | log2 ratio of Biotin-Ahx-Ub-VS probe labelling
33 | Cc1cccc(N(CCC#N)C(=O)CCl)c1C | -0.0896 (inactive)
34 | O=C(CCl)NCC(=O)N1CCCC1 | -0.198 (inactive)
35 | Cl.O=C(CCl)NC1(c2ncccn2)CCC1 | -0.137 (inactive)
36 | Cc1ccccc1OCC(=O)N1CCN(C(=O)CCl)CC1 | -0.317 (inactive)
37 | O=C(CCl)N1CCOC2(CCC2)CC1 | -0.12 (inactive)
38 | O=C(CCl)N1CCOC(CCc2ccccc2)C1 (centres undefined) | -0.348 (inactive)
39 | CCC(NC(=O)CCl)c1ccc(Cl)cc1 (centres undefined) | -0.0176 (inactive)
40 | COc1cc(Cl)c(C)cc1NC(=O)CCl | 0.0292 (inactive)
41 | O=C(CCl)NCc1cccc(F)c1 | -0.186 (inactive)
42 | O=C(CCl)NCc1cccc(N2CCCC2=O)c1 | 0.179 (inactive)
43 | Cl.O=C(CCl)NCc1cc2c(nc1O)CCCC2 | 0.116 (inactive)
44 | COc1ccc(CN(C)C(=O)CCl)cc1 | -0.171 (inactive)
45 | CC1CCc2onc(CNC(=O)CCl)c2C1 (centres undefined) | -0.165 (inactive)
46 | N#Cc1ccccc1N1CCN(C(=O)CCl)CC1 | -0.123 (inactive)
47 | Cl.O=C(CCl)N1CCc2ncncc2C1 | -0.328 (inactive)
48 | Cc1cc(Cl)ccc1NC(=O)CCl | 0.0767 (inactive)

Row | SMILES | log2 ratio of Biotin-Ahx-Ub-VS probe labelling
49 | Cc1ccc(CC(NC(=O)CCl)c2ccccn2)cc1.Cl (centres undefined) | -0.0559 (inactive)
50 | O=C(CCl)N1CCC(C(=O)N2CCCC2)CC1 | -0.123 (inactive)
51 | CCc1c[nH]c(CNC(=O)CCl)n1.Cl | -1.13 (inactive)
52 | O=C(CCl)NC(Cn1ccccc1=O)c1ccccc1 (centres undefined) | 0.0892 (inactive)
53 | Cc1nnc(C(NC(=O)CCl)c2ccccc2)n1C (centres undefined) | 0.534 (inactive)
54 | Cc1cccc2nc(CCNC(=O)CCl)cn12.Cl | -0.438 (inactive)
55 | Cc1cccnc1NC(=O)C1CCN(C(=O)CCl)CC1.Cl | -0.244 (inactive)
56 | COc1cccc(CN(C)C(=O)CCl)c1 | 0.0528 (inactive)
57 | Cl.O=C(CCl)NCCN1CCc2ccccc21 | -0.106 (inactive)
58 | O=C(CCl)N1CCC(c2nc3ccccc3o2)CC1 | -0.00792 (inactive)
59 | O=C(CCl)NC1CCC(C(F)(F)F)CC1 (centres undefined) | -0.798 (inactive)
60 | Cc1nc(CNC(=O)CCl)c2ccccn12.Cl | -0.26 (inactive)
61 | O=C(CCl)NC1CCS(=O)(=O)c2ccccc21 (centres undefined) | -0.00472 (inactive)
62 | O=C(CCl)N1CCC(=C(F)CO)C1 | -0.0747 (inactive)
63 | O=C(CCl)Nc1cccc2ncccc12 | 0.254 (inactive)
64 | O=C(CCl)Nc1cccc(C(=O)N2CCSCC2)c1 | -0.466 (inactive)

— the supplement of paper PMC11732987, “Enantioselective OTUD7B fragment discovery through chemoproteomics screening and high-throughput optimisation” (Communications Chemistry, 2025)
